We go through 9 molecules from PubChem BioAssay.

The nature of assay [1]: optical density shifts of acrAB sulA E. coli – strain DRC41, OD650, 48 h, E. coli filamentation inducer project, primary screen (AID 1152).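 Further: E. coli MC1000 strain DRC41 lacking acrAB efflux pump and sulA.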 The conditions noted are these: higher = more signal, called active from +8 up or from −8 down.
Assay [2] can be described thus: probe aLefty1 binding on compound microarray – biochemical, small-molecule microarray, 635/667 nm fluorescence, primary screen (AID 1153).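 Further: score merges spot fluorescence with signal-to-noise ratio from the scanned slide images.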 The following applies: higher = more signal.
A short description of assay [3]: plasmodial surface anion channel blockers, osmotic lysis – cell-based, P. falciparum Indochina, OD700, 1 h, primary screen (AID 1154). The following applies: P. falciparum Indochina infected RBC osmotic lysis, higher = more signal, called active from +8 up or from −8 down.
Assay [4] in a line: plasmodial surface anion channel blockers, osmotic lysis – cell-based, P. falciparum Indochina, OD700, 2 h, primary screen (AID 1155).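 Further: lysis reports solute entry through the parasite surface anion channel PSAC.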 The following applies: P. falciparum Indochina infected erythrocytes, higher = more signal, called active from +8 up or from −8 down.
Assay [5] is described as follows: changes in parasitized red cell lysis, either direction – P. falciparum Indochina, OD700, 3 h, PSAC antagonist project, primary screen (AID 1156). The following applies: P. falciparum-infected erythrocytes, osmotic lysis, higher = more signal, called active from +8 up or from −8 down.
Assay [6] is described as follows: plasmodial surface anion channel blockers, osmotic lysis – cell-based, P. falciparum Indochina, OD700, 18 h, primary screen (AID 1157). The conditions noted are these: P. falciparum Indochina infected erythrocytes, osmotic lysis OD700, 18 h; higher = more signal, called active from +8 up or from −8 down.
Assay [7] is described as follows: S6 kinase pathway phospho-S6 level changes – cell-based, A549, cytoblot, luminescence, serum-stimulated, primary screen (AID 1158).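 Further: serum-stimulated A549 lung adenocarcinoma cells; signal is phosphorylated S6 detected by cytoblot immunostaining with HRP secondary.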 The conditions noted are these: 5 h, higher = more signal.
The target in assay [8] is NADPH oxidase 2 (Homo sapiens) (UniProt P04839). In words: compounds shifting NOX2 Amplex Red fluorescence – cell-based, HEK293-NOX2, PMA-stimulated, NOX inhibitor project, primary screen (AID 1159). Further: test concentration not given here. The conditions noted are these: 45 min, higher = more signal, called active from +8 up or from −8 down.
Assay [9] deals with NADPH oxidase 4 (Homo sapiens) (UniProt Q9NPH5). Nature of the assay: compounds shifting NOX4 Amplex Red fluorescence – cell-based, HEK293-NOX4, tetracycline-induced, NOX inhibitor project, primary screen (AID 1160). The following applies: HEK293-NOX4, Amplex Red H2O2 fluorescence, 45 min; higher = more signal, called active from +8 up or from −8 down.
Assay [10] has as its target NADPH oxidase 5 (Homo sapiens) (UniProt Q96PH1). Nature of the assay: compounds shifting NOX5 Amplex Red fluorescence – cell-based, HEK293-NOX5, NOX inhibitor project, primary screen (AID 1161). The conditions noted are these: HEK293-NOX5, ionomycin, 45 min, higher = more signal.
Assay [11] is described as follows: compound effects on lung adenocarcinoma cell viability – A549, calcein-AM fluorescence, 48 h, basal, profiling panel (AID 1162). Further: test concentration not given here. The following applies: higher = more signal.
Assay [12] is described as follows: compound effects on differentiated 3T3-L1 adipocyte viability – cell-based, 3T3-L1 adipocytes, calcein-AM fluorescence, 48 h, basal, profiling panel (AID 1163). Further: test concentration not given here. The following applies: 3T3-L1 adipocytes viability, higher = more signal.
Assay [13] can be described thus: compound effects on hepatocellular carcinoma cell viability – HepG2, calcein-AM fluorescence, 48 h, basal, profiling panel (AID 1164). Further: test concentration not given here. The following applies: higher = more signal.
A short description of assay [14]: compound effects on multiple myeloma cell viability – MM1S, calcein-AM fluorescence, 48 h, basal, profiling panel (AID 1165). Further: test concentration not given here. The conditions noted are these: higher = more signal.
A short description of assay [15]: calcein-AM signal in unstimulated myeloma cells – cell-based, calcein-AM fluorescence, 48 h, PK04 Diversity Set, profiling panel (AID 1166).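 Further: cells grown under basal conditions without added stimulus; test concentration not given here.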 The following applies: RPMI8226 myeloma viability, higher = more signal.
A short description of assay [16]: JC-1 mitochondrial signal, unstimulated HepG2 cells – cell-based, JC-1 fluorescence, 24 h, 100 nL compound, profiling panel (AID 1167). Further: test concentration not given here. The conditions noted are these: HepG2 mitochondrial potential, higher = more signal.
Assay [17] in a line: JC-1 mitochondrial signal, unstimulated adipocytes – cell-based, JC-1 fluorescence, 3T3-L1 adipocytes, 24 h, 100 nL compound, profiling panel (AID 1168). Further: test concentration not given here. The conditions noted are these: JC-1 mitochondrial fluorescence, higher = more signal, called active from +8 up or from −8 down.
The nature of assay [18]: JC-1 mitochondrial signal, unstimulated myeloma cells – cell-based, JC-1 fluorescence, RPMI8226, 24 h, 100 nL compound, profiling panel (AID 1169). Further: test concentration not given here. The conditions noted are these: JC-1 mitochondrial potential fluorescence, higher = more signal.
Assay [19] can be described thus: JC-1 mitochondrial signal, unstimulated MM1S myeloma – cell-based, JC-1 fluorescence, 24 h, 100 nL compound, profiling panel (AID 1170). Further: test concentration not given here. The conditions noted are these: MM1S mitochondrial potential, higher = more signal.
Assay [20] can be described thus: resazurin metabolic signal in A549 cells – cell-based, resazurin fluorescence, 24 h, PK04 Diversity Set, profiling panel (AID 1171). Further: test concentration not given here. The following applies: A549 viability, higher = more signal, called active from +8 up or from −8 down.

The source made the active and inactive calls.

NADPH oxidase 5 (Homo sapiens), sequence (Q96PH1 whole entry, looked up): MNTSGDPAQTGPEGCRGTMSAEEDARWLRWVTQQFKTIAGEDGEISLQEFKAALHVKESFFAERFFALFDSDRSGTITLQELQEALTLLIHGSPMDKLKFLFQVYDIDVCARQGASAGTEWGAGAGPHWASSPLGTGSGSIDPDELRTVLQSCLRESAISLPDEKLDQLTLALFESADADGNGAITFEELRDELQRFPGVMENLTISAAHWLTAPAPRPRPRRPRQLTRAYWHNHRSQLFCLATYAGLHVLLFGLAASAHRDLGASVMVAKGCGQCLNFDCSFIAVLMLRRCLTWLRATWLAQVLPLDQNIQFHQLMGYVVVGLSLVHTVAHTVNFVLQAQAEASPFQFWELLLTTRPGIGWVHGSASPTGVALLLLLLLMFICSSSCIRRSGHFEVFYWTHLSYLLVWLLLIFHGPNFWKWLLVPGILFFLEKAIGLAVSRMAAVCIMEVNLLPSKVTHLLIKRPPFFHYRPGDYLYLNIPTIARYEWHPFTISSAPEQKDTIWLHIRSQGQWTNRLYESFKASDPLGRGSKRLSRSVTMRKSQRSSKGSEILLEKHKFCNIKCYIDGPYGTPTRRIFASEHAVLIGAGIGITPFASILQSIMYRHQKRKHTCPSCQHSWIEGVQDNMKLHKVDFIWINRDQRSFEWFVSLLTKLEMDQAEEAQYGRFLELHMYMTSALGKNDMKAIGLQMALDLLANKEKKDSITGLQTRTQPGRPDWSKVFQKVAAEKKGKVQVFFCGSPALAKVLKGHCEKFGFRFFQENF
NADPH oxidase 2 (Homo sapiens), sequence (P04839 whole entry, looked up): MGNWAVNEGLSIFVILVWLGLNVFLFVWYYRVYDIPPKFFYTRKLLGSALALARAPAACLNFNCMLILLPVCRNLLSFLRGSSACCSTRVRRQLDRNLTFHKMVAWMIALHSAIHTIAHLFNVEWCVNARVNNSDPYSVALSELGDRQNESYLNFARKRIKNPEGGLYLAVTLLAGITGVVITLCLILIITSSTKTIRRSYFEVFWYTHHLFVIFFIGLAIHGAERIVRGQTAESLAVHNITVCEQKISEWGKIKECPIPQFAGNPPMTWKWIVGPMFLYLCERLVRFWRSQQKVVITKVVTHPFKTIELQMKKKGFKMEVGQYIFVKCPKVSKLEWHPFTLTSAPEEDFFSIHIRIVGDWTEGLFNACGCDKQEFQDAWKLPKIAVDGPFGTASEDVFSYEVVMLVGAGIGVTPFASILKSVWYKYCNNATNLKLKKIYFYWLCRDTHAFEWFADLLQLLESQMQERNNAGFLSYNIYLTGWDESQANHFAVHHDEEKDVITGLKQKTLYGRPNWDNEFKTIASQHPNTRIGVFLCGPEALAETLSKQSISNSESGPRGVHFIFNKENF
NADPH oxidase 4 (Homo sapiens), sequence (Q9NPH5 whole entry, looked up): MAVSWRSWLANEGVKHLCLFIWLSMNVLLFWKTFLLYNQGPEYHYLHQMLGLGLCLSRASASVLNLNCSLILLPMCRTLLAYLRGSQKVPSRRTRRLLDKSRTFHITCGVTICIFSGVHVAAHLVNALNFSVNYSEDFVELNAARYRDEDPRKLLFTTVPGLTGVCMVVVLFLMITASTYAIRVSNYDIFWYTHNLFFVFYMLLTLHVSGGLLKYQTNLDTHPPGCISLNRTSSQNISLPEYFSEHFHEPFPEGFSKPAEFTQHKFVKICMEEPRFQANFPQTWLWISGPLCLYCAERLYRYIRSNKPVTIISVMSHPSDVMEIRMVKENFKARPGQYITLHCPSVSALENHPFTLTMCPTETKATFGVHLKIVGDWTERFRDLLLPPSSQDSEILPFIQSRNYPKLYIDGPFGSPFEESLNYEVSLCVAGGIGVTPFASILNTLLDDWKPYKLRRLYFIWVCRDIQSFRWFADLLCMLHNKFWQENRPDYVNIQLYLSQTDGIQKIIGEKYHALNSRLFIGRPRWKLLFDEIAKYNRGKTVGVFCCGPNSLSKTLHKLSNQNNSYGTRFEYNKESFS

For `[N-]=[N+]=NCc1ccccc1C[C@@]1(C(=O)O)N=C(c2ccc(OCCCO)cc2)O[C@@H]1c1ccccc1N=[N+]=[N-]`, the z-score in [1] was 0.051 (inactive); in assay [3], 30.3 (active); in assay [4] it was 24.4 (active); in assay [5], 1.44 (inactive); in [6], 5.12 (inactive); in [7] it was -0.272. In addition, the z-score in assay [8] was -0.0613 (inactive); in assay [9] it was 1.21 (inactive); in assay [10], 0.819; in assay [11] it was 0.593; in assay [12] it was 0.0001; in [13] it was 0.435. Also, the z-score is -1.52 in assay [14]; -2.27 in [15]; -1.58 in [16]; 0.428 (inactive) in assay [17]; -0.898 in assay [18]; -1.31 in [19]. Also, the z-score in assay [20] was -1.32 (inactive). Besides, the composite z-score in assay [2] was 0.337.
For `C=C(CCCC)/C(=C/C[C@H](OC(=O)c1ccncc1)c1cccc(OCCO)c1)c1cc(C(=O)OC)ccc1OC`, the z-score in assay [1] is 1.93 (inactive); in assay [3], 21.6 (active); in assay [4] it was 3.75 (inactive); in assay [5], 1.61 (inactive); in assay [6] it was -0.403 (inactive); in assay [7], 1.21. Further, the z-score is -3.36 (inactive) in assay [8]; -1.72 (inactive) in assay [9]; -2.92 in assay [10]; 0.215 in assay [11]; 2.52 in [12]; 0.0827 in assay [13]. Moreover, the z-score in [14] was -1.78; in assay [15], -1.93; in assay [16], 4.13; in [17] it was -0.174 (inactive); in [18] it was -0.337; in assay [19], -0.342. Further, the z-score in assay [20] is 2.6 (inactive). Further, the composite z-score in assay [2] is 0.0406.
With `COc1cccc([C@@H]2[C@@H](C)CC[C@H]3C(=O)N(C)[C@@H](C(C)C)C(=O)N23)c1`, the z-score was 1.1 (inactive) in [1]; -0.147 (inactive) in assay [3]; 0.651 (inactive) in assay [4]; -0.355 (inactive) in [5]; -0.0201 (inactive) in [6]; 0.423 in assay [7]. Moreover, the z-score was 0.226 (inactive) in assay [8]; 0.0929 (inactive) in assay [9]; 0.265 in assay [10]; 0.908 in [11]; 0.323 in [12]; 0.445 in assay [13]. The z-score in [14] is 0.344; in assay [15], 1.44; in [16], 0.0824; in [17], 0.517 (inactive); in [18], -0.338; in assay [19], 0.64. Besides, in assay [20], the z-score was 0.65 (inactive). The same molecule registered a composite z-score in [2] of -0.193.
In the case of `C#CCCCON=C1C[C@@H](O)[C@@H](O)[C@@H]2[C@@H]3C(=O)N(Cc4ccc5c(c4)OCO5)C(=O)[C@@H]3CC[C@@H]12`, the z-score is 0.741 (inactive) in assay [1]; -0.0259 in assay [7]; 0.192 (inactive) in assay [8]; 0.773 (inactive) in [9]; -0.019 in assay [10]; 0.347 in assay [11]. Also, the z-score in assay [12] was -1.2; in assay [13], -0.61; in [14] it was 1.03; in assay [15], 0.351; in assay [16], 0.722; in [17] it was 1.44 (inactive). Also, the z-score in assay [18] was 0.412; in assay [19], -1.46; in [20] it was 0.414 (inactive). The composite z-score in [2] is 0.137.
With `CCOC(=O)C[C@H]1[C@H](OC(=O)c2cc3ccccc3oc2=O)[C@@H](NC(=O)C2CCCCC2)c2cc(OCCCO)ccc2N1C(=O)c1ccc2ccccc2n1`, the z-score in assay [1] is -0.836 (inactive); in assay [3] it was 4.81 (inactive); in assay [4], 0.491 (inactive); in assay [5], 0.499 (inactive); in assay [6], 0.549 (inactive); in assay [7], -0.725. The z-score is 2.44 (inactive) in assay [8]; 1.52 (inactive) in assay [9]; 0.451 in [10]; -0.133 in [11]; 0.536 in assay [12]; 0.312 in [13]. Moreover, the z-score is 0.0733 in assay [14]; -0.253 in assay [15]; 0.0115 in assay [16]; -0.734 (inactive) in assay [17]; 0.322 in assay [18]; -0.166 in [19]. In assay [20], the z-score was 0.164 (inactive). This molecule also registered a composite z-score in assay [2] of -0.0547.
For the molecule `CC/C=C/C(=O)N(C[C@@H]1CCCO1)[C@@H]1CC(C(=O)NCCO)=C[C@H](Oc2c(I)cc(CO)cc2OC)[C@H]1O`, the z-score in assay [1] is 1.24 (inactive); in [3], 1.05 (inactive); in [4] it was -0.433 (inactive); in assay [5], 1.31 (inactive); in [6] it was -1.48 (inactive); in assay [7] it was 1.98. Moreover, the z-score in assay [8] is -0.425 (inactive); in [9], 1.5 (inactive); in [10], 1.2; in assay [11] it was 1.65; in assay [12] it was 0.407; in [13], 0.362. Moreover, the z-score in [14] was 0.0808; in assay [15] it was 0.587; in assay [16], 2.48; in assay [17], 1.32 (inactive); in [18], -0.0319; in [19], 0.265. The z-score in assay [20] is 1.07 (inactive). In addition, in assay [2], the composite z-score worked out at 0.135.
In the case of `CCCC/C=C/[C@H]([C@@H](O)Cc1ccccc1)N(CC#Cc1ccccc1)Cc1ccccc1Br`, the z-score in assay [1] is 2.99 (inactive); in assay [3], 2.63 (inactive); in assay [4], 1.29 (inactive); in assay [5], -0.0195 (inactive); in assay [6], 0.522 (inactive); in assay [7], 0.108. In addition, the z-score was -0.424 (inactive) in [8]; 0.426 (inactive) in [9]; -0.622 in assay [10]; 1.44 in assay [11]; -0.0982 in assay [12]; 0.632 in assay [13]. The z-score is 0.558 in [14]; 0.0649 in assay [15]; 0.427 in [16]; 0.519 (inactive) in [17]; -0.462 in assay [18]; -0.435 in assay [19]. Moreover, in assay [20], the z-score is 2.84 (inactive). In addition, the composite z-score in assay [2] is -0.0061.
As to `O=C1c2ccccc2[C@](Cc2ccccc2I)(C(=O)NCc2ccccc2)[C@H](c2ccc(CO)cc2)N1Cc1ccccc1C(F)(F)F`, the z-score in assay [1] is 1.73 (inactive); in assay [3] it was 1.62 (inactive); in assay [4] it was -0.664 (inactive); in assay [5], -0.345 (inactive); in assay [6], -1.24 (inactive); in assay [7] it was 0.524. Besides, the z-score is 0.617 (inactive) in assay [8]; -0.738 (inactive) in assay [9]; 2.32 in [10]; 0.582 in [11]; 1.06 in [12]; 0.185 in [13]. Moreover, the z-score is -0.698 in [14]; 0.0474 in [15]; 1.11 in assay [16]; 0.789 (inactive) in [17]; 0.467 in [18]; 0.463 in [19]. In addition, the z-score in assay [20] was 0.584 (inactive). The composite z-score in assay [2] was -0.103.
For `COc1ccc([Si](C)(C)[C@@H]2[C@@H](CCO)O[C@]3(C(=O)N(Cc4ccc(NC(=O)[C@H](C)O)cc4)c4ccccc43)[C@H]2C)cc1`, the z-score in assay [1] was 1.12 (inactive); in assay [3], 31.4 (active); in assay [4] it was 27.1 (active); in assay [5], 1.58 (inactive); in assay [6], 2.46 (inactive); in assay [7] it was 0.597. Further, the z-score was 0.535 (inactive) in assay [8]; 1.26 (inactive) in [9]; 0.648 in assay [10]; -2.45 in [11]; 1.63 in assay [12]; -2.43 in [13]. Also, the z-score in [14] is -2.97; in assay [15], -2.49; in [16] it was -1.84; in assay [17], 0.492 (inactive); in [18], -1.12; in [19], -0.492. In assay [20], the z-score is -2.95 (inactive). This molecule came in with a composite z-score in assay [2] of 0.0378.
